Source: PubChem BioAssay (National Center for Advancing Translational Sciences (NCATS))
Compounds with a hit are over-represented: about 1.7% of the library has one in this group of screens.
KCNH2 3.1 inh: qHTS for Inhibitors of KCHN2 3.1: Mutant qHTS; U2OS KCNH2 3.1, thallium flux FluxOr; hits give low values; activity change, % (tested at about 1.8 µM); hit rate 0.95% among 340,000;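 active = maximum activity change below -70%; inconclusive = maximum activity change from -70% to -50%; inactive = maximum activity change above -50%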;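 note: thallium influx rate constant from kinetic fluorescence after stimulation buffer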
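Thallium flux via FluxOr fluorescence (Red40 quencher, 45 min loading) in U2OS cells virally expressing the KCNH2 3.1 isoform (1.77 x 10^8 /mL virus, overnight at 37 C). Rate constants from 2-min kinetic reads post-stimulation, normalised to positive and negative controls.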
TRPML1 agonist: qHTS for Agonists of the Human Mucolipin Transient Receptor Potential 1 (TRPML1) | Mucolipin-1 (Homo sapiens), Q9GZU1 | TRPML1-expressing cells, Ca2+ dye fluorescence, FDSS | activation, % (no concentration beside the values) | hit rate 0.12% among 410,000 | AID 624414, 2012; in the data active = activation above about 50%; inconclusive = mostly about 30% to 49%
Target sequence (Q9GZU1 whole entry, looked up): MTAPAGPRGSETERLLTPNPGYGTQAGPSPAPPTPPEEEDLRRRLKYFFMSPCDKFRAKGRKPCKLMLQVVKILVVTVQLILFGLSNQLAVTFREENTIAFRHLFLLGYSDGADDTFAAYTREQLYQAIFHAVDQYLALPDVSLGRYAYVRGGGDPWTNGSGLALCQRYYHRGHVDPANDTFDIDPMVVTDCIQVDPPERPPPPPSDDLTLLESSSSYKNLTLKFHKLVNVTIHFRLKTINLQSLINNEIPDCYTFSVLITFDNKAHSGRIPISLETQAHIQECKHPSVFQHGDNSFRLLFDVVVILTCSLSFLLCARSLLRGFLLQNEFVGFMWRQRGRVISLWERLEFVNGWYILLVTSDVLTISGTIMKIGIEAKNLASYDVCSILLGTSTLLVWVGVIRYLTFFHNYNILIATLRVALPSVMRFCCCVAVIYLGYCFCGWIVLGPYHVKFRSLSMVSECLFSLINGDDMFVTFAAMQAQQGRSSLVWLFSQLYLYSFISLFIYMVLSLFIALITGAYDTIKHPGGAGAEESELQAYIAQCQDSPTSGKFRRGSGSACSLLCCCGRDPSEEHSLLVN
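Tet-induced TRPML1-DL cells, 1,500 per well, cultured overnight, were loaded with a no-wash Ca2+ dye for 45–90 min. Calcium fluorescence was recorded on the FDSS for 110 s after compound addition, before the EC80 agonist (4 uM 54-4) was added.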
TRHR PAM: qHTS for Small Molecule Agonists and Allosteric Enhancers of Human TRH Receptor: Primary Screen for Enhancers | Thyrotropin-releasing hormone receptor (Homo sapiens), P34981 | TRHR cells, fluo-8 calcium fluorescence, EC20 TRH enhancement | enhancement, % at 2 µM | hit rate 0.66% among 360,000 | AID 493056, 2011; in the data active = enhancement above about 30%
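TRHR-expressing cells loaded with fluo-8 calcium dye were read kinetically (ex 480/em 530) during compound addition, then stimulated with an EC20 of TRH (10 nM final). Enhancement of the Gq-mediated intracellular calcium response was scored.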
TRPML1 inh: qHTS for Inhibitors of the Human Mucolipin Transient Receptor Potential 1 (TRPML1); Mucolipin-1 (Homo sapiens), Q9GZU1; TRPML1-inducible cells, Ca2+ dye fluorescence, FDSS; hits give low values; inhibition of EC80 agonist-evoked calcium signal; activity change, negative = inhibition, % (concentration not given with the values); hit rate 0.02% among 390,000; AID 624415, 2012; in the data active = activity change below about -50%; inconclusive = between about -30% and that limit;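 note: stimulus is agonist 54-4 at its EC80 concentration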
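TRPML1-DL cells, Tet-induced overnight (~16 h, 37 °C) at 1,500 cells/well, were loaded with Ca8 no-wash dye plus quencher for 45-90 min at room temperature. Compounds were pinned during FDSS kinetic reading; agonist 54-4 at EC80 (4 uM final) then added.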
KCNH2 WT inh: qHTS for Inhibitors of KCHN2 3.1: Wildtype qHTS. Voltage-gated inwardly rectifying potassium channel KCNH2 (Homo sapiens), Q12809. U2OS, BacMam KCNH2, thallium flux FluxOr; hits give low values. activity change, % at 1.84 µM. hit rate 0.37% among 340,000;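 active = maximum activity change below -70%; inconclusive = maximum activity change between -70% and -50%; inactive = maximum activity change above -50%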
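U2OS cells transduced with wild-type KCNH2 virus are loaded with FluxOr dye for 45 min, and thallium flux is measured in kinetic reads before and after stimulation buffer. Rate constants are normalized to DMSO controls.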
TRHR agonist: qHTS for Small Molecule Agonists and Allosteric Enhancers of Human TRH Receptor: Primary Screen for Agonists. Thyrotropin-releasing hormone receptor (Homo sapiens), P34981. TRHR cells, calcium flux fluo-8, FDSS agonist mode. activation, % at 2 µM. hit rate 0.18% among 360,000. AID 493084, 2011; in the data active = activation above about 30%
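In this calcium-flux screen, cells bearing human TRHR are dye-loaded with fluo-8, baselined for 10 cycles, then exposed to library compounds; positive kinetic calcium responses during the agonist phase mark hits, with TRH as control.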
Hits are given with their value; i = inactive; ? = inconclusive; nt = no result shown.

SMILES	KCNH2 3.1 inh	TRPML1 agonist	TRHR PAM	TRPML1 inh	KCNH2 WT inh	TRHR agonist
O=C(NCc1ccccc1)C12CN(Cc3ccccc3)CC1C(c1ccc([N+](=O)[O-])cc1)=NO2 (centres undefined)	-76.7	i	i	i	i	i
CN1C[C@@H]2C(c3ccc(C(F)(F)F)cc3)C3(c4cccnc4)CC2(C3)[C@H]1c1ccccc1 (some centres undefined)	-85	i	i	i	i	i
CCOC(=O)c1[nH]c(C)c(/C(O)=C2\C(=O)C(=O)N(CCN(C)C)C2c2ccco2)c1C (centres undefined)	i	i	i	i	i	i
CCOc1ccc(CC(=O)N2CCC3(CC2)NCCc2[nH]cnc23)cc1	i	i	i	i	i	i
CCOc1ccc(NS(=O)(=O)c2ccc(NC(=S)NC(=O)CC(C)C)cc2)cc1	i	i	32	i	i	i
CCN(C(=O)CN1CCCCC1C)c1c(N)n(Cc2ccccc2)c(=O)[nH]c1=O (centres undefined)	i	i	i	i	i	i
O=C(c1ccc2c(c1)OCO2)C1CCCN(Cc2cccc(C(F)(F)F)c2)C1 (centres undefined)	i	i	i	i	i	i
CC(=O)c1ccc(S(=O)(=O)N2CCN(c3nc(-c4cccnc4)nc4ccccc34)CC2)cc1	i	i	35	i	i	i
CCN1/C(=C/c2ccc3cccc(C)c3[n+]2CC)Sc2ccccc21	i	58	nt	i	i	nt
COc1cccc(CNC(=O)c2cc(=O)[nH]c3ccc(S(=O)(=O)N4CCCC4)cc23)c1	nt	i	i	i	nt	i
O=[N+]([O-])c1cc(CN2CCCC2)ccc1Sc1ccc(Cl)cc1	-92	i	i	i	i	i
COc1cc(CN(CCN(C)C)Cc2ccccc2)ccc1OCc1ccccc1	i	i	i	i	i	i
CCOc1cc2nc(-c3ccc(OC)c(OC)c3)nc(NCCCN3CCOCC3)c2cc1OC	i	i	i	i	-93	i
Cc1cc(N(C)C)c(C)cc1/C=C/c1ccnc2ccccc12	nt	i	nt	nt	nt	nt
O=C(NCC(c1ccco1)N1CCc2ccccc21)C(=O)Nc1ccccc1F (centres undefined)	i	i	i	i	i	i
CCC(C)c1ccc(NC(=O)Nc2cnccn2)cc1 (centres undefined)	i	i	i	i	-281	i
CC(C)(C)n1ncc2c(=O)n(Cc3cc(F)ccc3Cl)cnc21	nt	i	nt	i	nt	nt
CC1(C)Cc2c(cnn2-c2ccc(F)cc2)C(NC(=O)c2ccoc2)C1 (centres undefined)	-81	i	i	i	?	i
CC(OC(=O)C1CC(=O)N(Cc2ccco2)C1)C(=O)Nc1ccccc1[N+](=O)[O-] (centres undefined)	i	i	i	i	i	i
Cc1ccc(C(=O)NC2CCCC2)s1	i	i	32	i	i	i
O=C(Nc1ccc(Cl)cc1)c1nc[nH]c1C(=O)Nc1ccccc1F	i	i	nt	i	i	nt
O=C(c1ccc(Br)cc1)N1CCC2(CC1)NCCc1[nH]cnc12	-87	i	i	i	?	i
O=C(NC1CCCCC1)c1cc(-c2cccs2)on1	-71	i	i	i	i	i
CCOc1ccc(N(CC(=O)NC2CCCC2)C(=O)CCC(=O)Nc2nccs2)cc1	i	i	i	i	i	i
CCOc1ccc(C(=O)N2CCC3(CC2)NCCc2[nH]cnc23)cc1	-89	i	i	i	i	i
SMILES	KCNH2 3.1 inh	TRPML1 agonist	TRHR PAM	TRPML1 inh	KCNH2 WT inh	TRHR agonist
Cc1ccc(Nc2nc3ccccc3c3nncn23)cc1C	nt	i	i	i	nt	i
Cc1ccc(C)c(S(=O)(=O)N2CCN(C(=O)Cc3c(F)cccc3Cl)CC2)c1	-78	i	i	i	i	i
CCOc1ccc(-c2nc(C#N)c(NC3CC3)o2)cc1	i	i	32	i	i	i
CCOc1ccc(C2C(C(N)=O)=C(C)Nc3nc(SCc4ccccc4)nn32)cc1 (centres undefined)	nt	i	i	i	nt	i
COc1ccc(CN(C)CCCn2ccc(NC(=O)OCc3ccccc3)nc2=O)cc1OC	i	nt	nt	nt	i	nt
CCOc1ccc(CN2CCN(Cc3cc4ccccc4o3)CC2CCO)cc1 (centres undefined)	-106.9	i	i	i	i	i
O=C(Nc1cccc(O)c1)c1ccc(Br)c(S(=O)(=O)N2CCCCC2)c1	-92	i	i	i	i	i
O=C(Cc1nc2ccccc2[nH]1)c1ccc(Cl)cc1	i	i	i	i	i	i
Cc1cc(=O)c(C(=O)O)cn1Nc1ccc(F)cc1	-84.0	i	i	i	i	i
COc1ccc(Br)cc1S(=O)(=O)N1CCN(S(=O)(=O)c2ccc3c(c2)OCCO3)CC1	nt	nt	i	nt	nt	i
COc1ccc2c(c1)C(=O)CCC2c1ccccc1 (centres undefined)	-120	i	i	i	i	i
Cc1nn(C)c(Cl)c1CN1CCCC(CO)(Cc2ccccc2)C1 (centres undefined)	-85	i	i	i	i	i
CCCCN(C(=O)c1ccc(S(=O)(=O)N(C)C)cc1)c1ccccc1	i	81	i	i	i	i
CCCNC(=O)C1(C)CCCN(C(=O)c2c(F)ccc(C)c2F)C1 (centres undefined)	nt	i	nt	nt	nt	nt
O=C(c1ccc2c(c1)OCO2)C1CCCN(Cc2ccc(OC(F)F)cc2)C1 (centres undefined)	-94	i	i	i	i	i
NS(=O)(=O)c1ccc(-c2ccc(/C=N/Nc3ccc(C(=O)O)cc3)o2)cc1	i	nt	i	nt	i	i
COc1ccc(CN2C3CCCC2CC(NC(=O)Nc2ccccc2)C3)cc1 (centres undefined)	i	i	i	i	i	i
COc1cc(/C=N/NC(=O)c2ccc(-c3ccccc3)cc2)cc(OC)c1OC	i	i	i	i	i	i
Cc1ccnc(NC(=O)Cc2ccc([N+](=O)[O-])cc2)c1	i	i	i	i	i	i
COc1ccc(CCNC(=O)C(=O)NCC(c2ccco2)S(=O)(=O)c2ccc(F)cc2)cc1 (centres undefined)	nt	i	36	i	nt	i
O=C(/C=C/c1ccccc1)CC(O)(c1ccccc1)C(F)(F)C(F)F (centres undefined)	i	59	i	i	i	i
C#Cc1nc(Nc2cccc(Cl)c2)nc(NC2CCCC2)n1	nt	nt	i	nt	nt	i
Cc1ccccc1CC(=O)Nc1cccnc1	i	i	i	i	i	i
c1ccc(COc2ccc(OCCCCN3CCCCC3)cc2)cc1	-97	i	i	i	i	i
C[C@H](CO)N1C[C@H](C)[C@@H](CN(C)S(=O)(=O)c2ccc(C#N)cc2)OCc2cn(nn2)CCCC1=O	i	i	nt	i	i	nt
